The whole screen tested about 190,000 compounds, of which about 4,000 (2.1%) were called active. Rule as the data show it: active = inhibition above about 58%; inactive = the rest, inconclusive results apart; tested in S. cerevisiae. The full list was thinned out, with actives kept by preference.
Assay: growth inhibition of WT strain, primary screen, mitochondrial fusion inhibitor project, WT and mutant strains, chemical genetic (AID 1362)
Details: mitochondrial fusion phenotypic screen, at 10 µM
[1] = WT strain, growth inhibition, stronger effect = higher value

| Structure (SMILES) | inhibition [1] | inhibition (mutant strain inhibition) [%] |
| --- | --- | --- |
| Cc1cc(C)n2nc(SCC(N)=O)nc2n1 | 1.11% (inactive) | -5.58 |
| O=[N+]([O-])c1ccc2[nH]c3c(c2c1)CCCC3O (configuration not stated) | -3.98% (inactive) | 12 |
| Cc1cccc(NC(=S)Nc2ccc(Cl)c(Cl)c2)c1 | 83% (active) | 83 |
| OC(COc1ccc2ccccc2c1)Cn1cncn1 (configuration not stated) | 4.91% (inactive) | -2.41 |
| N#CCCN(CCC#N)c1nnc(-c2ccccc2)s1 | 73.6% (active) | -2.41 |
| CCOC(=O)C1=C(CC)Nc2ccccc2N=C1N | -42.2% (inactive) | -18.4 |
| CCc1[nH]nc(C(=O)N2CCCC(CNS(=O)(=O)c3cccs3)C2)c1C (configuration not stated) | -19% (inactive) | 4.29 |
| COc1ccc(NC(=O)Nc2ccc3nsnc3c2)cc1 | 23.1% (inactive) | -36.8 |
| Cc1cc(C)c(C2C3=C(Nc4c2c(C)nn4-c2ccccn2)c2ccccc2C3=O)c(C)c1 (configuration not stated) | 78.7% (active) | 55 |
| CCN(CC)CCNC(=O)c1ccc(NS(=O)(=O)c2ccc3c(c2)OCCO3)cc1 | -8.91% (inactive) | 1.15 |
| O=C(Nc1ccccc1F)c1ccc(Cn2cc(Br)cn2)cc1 | 10.6% (inactive) | -0.75 |
| O=S(=O)(Cc1ccccc1)c1nc2ccccc2n1Cc1ccccn1 | 23.5% (inactive) | 10.5 |
| O=[N+]([O-])c1ccc(Sc2n[nH]c(-c3ccco3)n2)nc1 | -3.94% (inactive) | -1.1 |
| C=CCC(CC=C)(C(N)=O)c1ccccc1 | -18.5% (inactive) | 6.11 |
| Cc1cc(C(F)F)n2nc(C(=O)Nc3ccc(S(=O)(=O)NC45CC6CC(CC(C6)C4)C5)cc3)nc2n1 | -1.63% (inactive) | -19.6 |
| CCCN(C(=O)CSc1nnnn1C)c1c(N)n(Cc2ccccc2)c(=O)[nH]c1=O | -4.08% (inactive) | -15.2 |
| CCOc1cccc(/C=C/c2ccc3ccccc3n2)c1OC(C)=O | 33% (inactive) | 25.6 |
| COc1cc(Cl)c(C)cc1NC(=O)CSc1nnc(-c2ccco2)n1CC(C)C | 63.4% (active) | 39.5 |
| Cc1cccc(NC(=S)NCCN(C2CCCCC2)C2CCCC2)c1 | 6.36% (inactive) | -17.7 |
| CCN1CN(Cc2ccccc2)CNC1=S | 1.7% (inactive) | 0.04 |
| Cc1noc(C)c1COc1ccc2ccc(=O)oc2c1 | 7.56% (inactive) | -14.3 |
| O=C1/C(=C/c2cccs2)CCC1C1CCCC1 (configuration not stated) | 9.28% (inactive) | 37.2 |

| Structure (SMILES) | inhibition [1] | inhibition (mutant strain inhibition) [%] |
| --- | --- | --- |
| CC(=O)NC(Cc1ccc(F)c(F)c1)C(=O)NC1CCN(c2nnnn2-c2ccccc2)CC1 (configuration not stated) | -2.05% (inactive) | 7.21 |
| O=c1c2ccccc2c(-c2ccccc2)nn1Cc1ccccc1 | -8.61% (inactive) | -0.27 |
| CCCc1cc(-c2n[nH]c(=S)n2CC)c2ccccc2n1 | -17.6% (inactive) | -14.6 |
| COc1ccc(OC)c(C(=O)c2coc3ccc(OC)cc23)c1 | 80.9% (active) | 15.4 |
| Cc1cc(C)cc(NC(=S)NCCc2c[nH]c3ccccc23)c1 | 70.2% (active) | 27.3 |
| CC(O)CNCCOc1cccc(Oc2ccccc2)c1 (configuration not stated) | -0.49% (inactive) | 17.6 |
| CCNC(=S)NNC(=O)c1ccc2ncccc2c1 | -18.5% (inactive) | -0.98 |
| COc1ccc(C(=O)CSc2nnc(-c3ccco3)o2)cc1 | -6.52% (inactive) | -35.3 |
| Cc1cc(=O)oc(C)c1C(=O)NCc1ccc(F)cc1 | -0.25% (inactive) | 16.4 |
| COC(=O)C1=C(N)Oc2c(oc(CO)cc2=O)C1c1c(F)cccc1Cl (configuration not stated) | -8.54% (inactive) | -4.27 |
| CCCNC(=O)c1ccccc1NC(=O)CSCc1ccc(OC)cc1 | 72.9% (active) | 19.6 |
| COc1ccc(CN2CN(C3CCCC3)CSC2=S)cc1 | -12.1% (inactive) | -26.6 |
| O=C(c1ccc2c(c1)OCO2)N1CCN(C(=O)c2ccco2)CC1 | -13.2% (inactive) | -33.3 |
| CS(=O)(=O)N1CCc2cc(C(=O)Nc3ccccc3)ccc21 | -2.67% (inactive) | -18.5 |
| CCC(C)(C)NC(=O)/C=C/c1cc(OC)c(OC)c(S(=O)(=O)N2CCc3ccccc32)c1 | 7.15% (inactive) | 8.01 |
| O=C(/C=C/c1ccc(Cl)cc1)N1CCN(c2ccccc2[N+](=O)[O-])CC1 | 65.4% (active) | 39.2 |
| COc1ccccc1NC(=S)N1CCN(C(c2ccccc2)c2ccccc2)CC1 | 58.8% (active) | 38.3 |
| Cc1ccc(C(=O)O)cc1N1C(=O)CCCC1=O | -14.9% (inactive) | -14.6 |
| COCCNC(=O)c1ccc(-n2c(SCc3cccnc3)nc3ccccc3c2=O)cc1 | -8.55% (inactive) | -7.82 |
| O=C(Nc1ccc(F)cc1)N1CCN(c2ccc(F)cc2)CC1 | -9.94% (inactive) | -0.68 |
| CCn1c(SCC(=O)Nc2cc(C)c(Cl)cc2OC)nnc1-c1ccco1 | 23% (inactive) | 32.2 |
| COc1ccc(-n2cc(CN(C)Cc3n[nH]c(=O)[nH]3)c(-c3cccc(F)c3)n2)cc1 | 7.75% (inactive) | 8.93 |

| Structure (SMILES) | inhibition [1] | inhibition (mutant strain inhibition) [%] |
| --- | --- | --- |
| CC(C)(C)NC(=O)c1ccc(Cn2cc(C(F)(F)F)ccc2=O)cc1 | 3.12% (inactive) | 11.4 |
| COc1ccc(C)cc1NC(=O)c1ccc(-c2ccc(C(C)=O)cc2)o1 | 15.7% (inactive) | 5.74 |
| O=C(/C=C/c1ccc(F)cc1)NCCNC(=O)/C=C/c1ccc(F)cc1 | 8.8% (inactive) | -17 |
| COc1ccc(Cc2n[nH]c(=S)n2NC(=O)Nc2ccc(C)cc2)cc1 | -24.4% (inactive) | 1.23 |
| Cc1ccc(S(=O)(=O)N(C)C)cc1NC(=O)COC(=O)C1COc2ccccc2O1 (configuration not stated) | -0.23% (inactive) | -14.6 |
| O=C(Nc1ccc(NC(=O)c2ccco2)c(Cl)c1)c1cccc([N+](=O)[O-])c1 | 2.21% (inactive) | 16.7 |
| CC(C)C(=O)Nc1oc(-c2ccccc2)cc1C#N | 8.16% (inactive) | -3.13 |
| CC(C)C1Nc2c(C(=O)O)cccc2C(Nc2ccccc2C(=O)O)C1(C)C (configuration not stated) | -8.7% (inactive) | -3.34 |
| Cn1c(SCc2c(F)cccc2Cl)nnc1-c1cnccn1 | 4.78% (inactive) | -6.62 |
| COc1cc(/C=N/Nc2ccc(C)cc2)cc(Br)c1O | 15.8% (inactive) | 37.7 |
| COc1nc(NC2CCCCC2)nc(N2CCCCCC2)n1 | 66.3% (active) | 28.3 |
| CN(CCC#N)c1ncnc2scc(-c3ccccc3)c12 | 23.5% (inactive) | 28.2 |
| COC(=O)NC1(C(F)(F)F)NC(=O)N(C2CCCCC2)C1=O (configuration not stated) | 6.22% (inactive) | -5.73 |
| CC1CCN(c2ccc([N+](=O)[O-])cc2C(N)=O)CC1 | 3.04% (inactive) | -16.1 |
| COc1ccccc1C(=O)N1CC2(C)CC1CC(C)(C)C2 (configuration not stated) | 18.6% (inactive) | 10.1 |
| O=C(O)Cc1ccc(NCc2ccccc2Cl)cc1 | 2.97% (inactive) | -2.38 |
| O=C(CSc1nnc(-c2cccs2)n1Cc1ccccc1)N1CCc2ccccc2C1 | 70.4% (active) | 40.2 |
| COc1ccccc1/C=N\Nc1cc(C)nc(-n2nc(C)cc2C)n1 | 69.1% (active) | 28.4 |
| CCOC(=O)C1=C(c2ccc(OC)cc2)C(=O)c2ccccc2C1=O | 68.3% (active) | 20.7 |
| Cc1ccc(NC(=O)CSc2nnc(-c3cnccn3)n2Cc2ccco2)cc1C | -14.2% (inactive) | -7.75 |
| Cc1nnc(SCC(=O)N2CCc3ccccc3C2)s1 | 3.58% (inactive) | -9.75 |
| COc1cccc(N(CC(=O)Nc2cccc(N(C)S(C)(=O)=O)c2)S(C)(=O)=O)c1 | -5.64% (inactive) | 2.31 |

| Structure (SMILES) | inhibition [1] | inhibition (mutant strain inhibition) [%] |
| --- | --- | --- |
| N=C(N)SCc1cccc2ccccc12 | 41% (inactive) | 10.9 |
| Cc1cccc(NC(=S)NCCc2ccc(F)cc2)c1C | 74.7% (active) | 64.6 |
| Cc1ccc(C)c(Cn2cnc3c(oc4ccccc43)c2=O)c1 | -1.67% (inactive) | -14.3 |
| CC(=O)C1=C(O)C(=O)N(c2cccnc2)C1c1ccc([N+](=O)[O-])cc1 (configuration not stated) | 2.65% (inactive) | -8.89 |
| COCc1nnc(NC(=O)CS(=O)(=O)Cc2ccccc2)s1 | -3.35% (inactive) | -9.06 |
| c1ccc2c(CSCc3nc4ccccc4[nH]3)cccc2c1 | 74.6% (active) | 69.3 |
| CCOC(=O)c1cc(-c2ccc(F)cc2)n(CC(=O)NCc2ccccn2)c1C | -1.19% (inactive) | 1.72 |
| COc1ccc(N2CCN(C(=O)COc3ccc4c(C)cc(=O)oc4c3)CC2)cc1 | -1.11% (inactive) | -11.1 |
| O=C(COc1ccc(Cl)cc1)N1CCN(S(=O)(=O)c2ccc(Cl)cc2)CC1 | -16.2% (inactive) | -6.77 |
| CCOC(=O)Cc1csc(NC(=O)CSc2ccc(Br)cc2)n1 | 31.2% (inactive) | 25.6 |
| CC1CN(/C=C/C(=O)C(F)(F)F)CC(C)O1 (configuration not stated) | -25.3% (inactive) | 4.39 |
| Cc1nc2ccccc2cc1C(=O)N/N=C/c1ccc([N+](=O)[O-])cc1 | 65.1% (active) | 20.7 |
| O=C(COc1ccc(S(=O)(=O)N2CCCCC2)cc1)NCc1ccccn1 | 14.7% (inactive) | 2.79 |
| CNC(=S)N/N=C/c1cn(Cc2ccc(C)cc2)c2ccccc12 | 74.4% (active) | 61.2 |
| CCn1c(-c2ccncc2)n[nH]c1=S | 5.96% (inactive) | 13.5 |
| COCCN(CCOC)S(=O)(=O)c1ccc(/C(O)=C(\C#N)c2nc3ccccc3[nH]2)cc1 | -0.78% (inactive) | -1.8 |
| OCC1(CCOc2ccccc2)CCN(Cc2cn[nH]c2-c2ccccc2)CC1 | 15.8% (inactive) | -2.31 |
| O=C(N/N=C/c1cc2c(cc1Br)OCO2)C1COc2ccccc2O1 (configuration not stated) | 29.9% (inactive) | 30 |
| O=C(CCc1ccccc1)NCc1cccnc1 | -0.16% (inactive) | 17.5 |
| Cc1ccc(NC(=S)N/N=C2/CCCc3c(C)cc(C)cc32)cc1 | 23.1% (inactive) | 23.1 |

From PubChem BioAssay AID1362 (SRMLSC, 2008)
